We go through 8 molecules from PubChem BioAssay (NCATS).

The nature of assay [1]: qHTS Assay for Lipid Storage Modulators (AID 1519; calls by dose curve; as to activity change, negative = inhibition: % is scaled to controls: 0 for no effect and ±100 for the full control effect). The following applies: Drosophila S3 cells, BODIPY lipid droplet/cell ratio, laser cytometry, cells loaded with oleic acid. An outline of the steps:
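Cells seeded at 5,000 per well were treated with compounds over a concentration series and loaded with oleic acid (400 uM, as added). Lipid droplet fluorescence (488 nm excitation, 500-530 nm channel) was read by laser-scanning cytometry and normalized to 20 uM Triacsin C.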
(In general: qHTS replaces the single test concentration by a dilution series.)

The target of assay [2] is DNA repair nuclease/redox regulator APEX1 (Homo sapiens) (UniProt P27695). Briefly: qHTS Validation Assay for Inhibitors of the Human Apurinic/apyrimidinic Endonuclease 1 (APE1) (AID 1705;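 also: TAMRA fluorescence gain over two minutes as APE1 cuts a quenched THF abasic duplex; % is scaled to controls: 0 for no effect and ±100 for the full control effect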). The following applies: purified APE1 endonuclease activity, fluorescence, titration; series mostly up to 57.1 µM. In a few lines: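 Substrate: 50 nM final fluorophore/quencher THF-abasic duplex. Enzyme preincubated with compounds 15 min, RT. Progress derived from fluorescence difference, third minus first kinetic read.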
Sequence of DNA repair nuclease/redox regulator APEX1 (Homo sapiens) (P27695 whole entry, looked up): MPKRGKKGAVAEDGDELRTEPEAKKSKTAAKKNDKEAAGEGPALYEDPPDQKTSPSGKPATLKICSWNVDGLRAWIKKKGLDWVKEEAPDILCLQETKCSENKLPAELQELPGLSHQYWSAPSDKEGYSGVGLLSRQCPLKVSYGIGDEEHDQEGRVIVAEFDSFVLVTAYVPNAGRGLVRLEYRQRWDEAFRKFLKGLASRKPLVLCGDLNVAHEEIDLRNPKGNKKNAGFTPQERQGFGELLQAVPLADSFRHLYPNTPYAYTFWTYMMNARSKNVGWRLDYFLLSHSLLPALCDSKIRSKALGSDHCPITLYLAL

Assay [3] has as its target Endonuclease 4 (Escherichia coli (strain K12)) (UniProt P0A6C1). Briefly: Counterscreen for APE1 Inhibitors: qHTS Validation Assay for Inhibitors of Endonuclease IV (AID 1708). Also: % is scaled to controls: 0 for no effect and ±100 for the full control effect. The note with it: E. coli endonuclease IV, DNA cleavage fluorescence; series mostly up to 57.1 µM. An outline of the steps:
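The reaction buffer contained 50 mM Tris-HCl pH 7.5, 50 mM NaCl, 2 mM MgCl2, 1 mM DTT and 0.01% Tween-20. Incision of a 50 nM fluorophore/quencher THF substrate by 2 nM enzyme was measured kinetically.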
For orientation: The purpose of a counterscreen is to sort out artefacts and off-target activity.

A short description of assay [4]: qHTS for differential inhibitors of proliferation of Plasmodium falciparum line 7G8 (AID 1815).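 Also: parasite growth measured after three days of incubation.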 Also: potency is read from the fitted curve at half-maximal effect.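 As to activity change, negative = inhibition: plate controls were vehicle wells for no effect and reference inhibitor wells for full effect.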 The following applies: Plasmodium falciparum 7G8 proliferation inhibition; series mostly up to 28.7 µM.
A short description of assay [5]: qHTS for differential inhibitors of proliferation of Plasmodium falciparum line GB4 (AID 1816).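 Also: parasite growth measured after 72 h incubation.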 Also: potency is read from the fitted curve at half-maximal effect.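 As to activity change, negative = inhibition: 0% = vehicle DMSO and -100% = reference inhibitor.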 The note with it: Potency: Plasmodium falciparum GB4 proliferation inhibition; series mostly up to 28.7 µM.
Assay [6] can be described thus: qHTS for differential inhibitors of proliferation of Plasmodium falciparum line 3D7 (AID 1876). Also: potency is read from the fitted curve at half-maximal effect. The following applies: P. falciparum 3D7 proliferation inhibition; series mostly up to 28.7 µM.
The nature of assay [7]: qHTS for differential inhibitors of proliferation of Plasmodium falciparum line D10 (AID 1877).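 Also: parasites grown with compound for 72 h before DNA staining.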 Also: potency is read from the fitted curve at half-maximal effect.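 As to activity change, negative = inhibition: plate controls were vehicle wells for no effect and reference inhibitor wells for full effect.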 The note with it: series mostly up to 28.7 µM.
The nature of assay [8]: qHTS for differential inhibitors of proliferation of Plasmodium falciparum line Dd2 (AID 1882). Also: nearly all actives have a fitted effect of over 65% in size. Also: potency is read from the fitted curve at half-maximal effect.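 As to activity change, negative = inhibition: compound exposure of 72 h on infected erythrocytes; plate controls were DMSO vehicle for no effect and 0.29 µM artemisinin for full effect.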 The note with it: Potency: Plasmodium falciparum Dd2 proliferation inhibition; series mostly up to 28.7 µM. An outline of the steps: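 RBC culture, 0.3% parasitemia / 2.5% Hct final; cpd added by pin tool in DMSO; 72 h, 37 C, 5% CO2; lysis buffer + SYBR Green I, o/n RT dark; FI 485/535; norm. to artemisinin 0.29 uM and DMSO.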

Assay [9] can be described thus: qHTS for differential inhibitors of proliferation of Plasmodium falciparum line W2 (AID 1883).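 Also: parasites grown with compound for 72 h before lysis and staining.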 Also: potency is read from the fitted curve at half-maximal effect.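 As to activity change, negative = inhibition: 0% = vehicle wells and -100% = control inhibitor wells.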 The following applies: Potency: Plasmodium falciparum W2 proliferation inhibition; series mostly up to 28.7 µM.
Assay [10] in a line: qHTS for differential inhibitors of proliferation of Plasmodium falciparum line HB3 (AID 1886).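 Also: parasites grown with compound for 72 h before SYBR Green readout.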 Also: potency is read from the fitted curve at half-maximal effect.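 As to activity change, negative = inhibition: plate controls were vehicle for no effect and reference inhibitor for full effect.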 The note with it: Potency: Plasmodium falciparum HB3 proliferation inhibition; series mostly up to 28.7 µM.
For assay [11], the target named is ATP-dependent DNA helicase Q1 (Homo sapiens) (UniProt P46063). Briefly: qHTS Validation Assay for Inhibitors of RecQ-Like Dna Helicase 1 (RECQ1) (AID 2353).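 Also: plate controls were DMSO vehicle for no effect and enzyme-free control for full effect.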 The following applies: recombinant RECQ1 helicase DNA unwinding assay; series mostly up to 25.6 µM. In a few lines: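 RECQ1T1 50 nM; forked duplex (20 bp + 30-nt ss tails) 200 nM, ATP 2 mM final; pH 8.0, 2 mM MgCl2, 2.5 ug/ml poly(dI-dC); 15 min compound preincubation; discontinuous kinetic read over 2 h at RT.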
Sequence of ATP-dependent DNA helicase Q1 (Homo sapiens) (P46063 whole entry, looked up): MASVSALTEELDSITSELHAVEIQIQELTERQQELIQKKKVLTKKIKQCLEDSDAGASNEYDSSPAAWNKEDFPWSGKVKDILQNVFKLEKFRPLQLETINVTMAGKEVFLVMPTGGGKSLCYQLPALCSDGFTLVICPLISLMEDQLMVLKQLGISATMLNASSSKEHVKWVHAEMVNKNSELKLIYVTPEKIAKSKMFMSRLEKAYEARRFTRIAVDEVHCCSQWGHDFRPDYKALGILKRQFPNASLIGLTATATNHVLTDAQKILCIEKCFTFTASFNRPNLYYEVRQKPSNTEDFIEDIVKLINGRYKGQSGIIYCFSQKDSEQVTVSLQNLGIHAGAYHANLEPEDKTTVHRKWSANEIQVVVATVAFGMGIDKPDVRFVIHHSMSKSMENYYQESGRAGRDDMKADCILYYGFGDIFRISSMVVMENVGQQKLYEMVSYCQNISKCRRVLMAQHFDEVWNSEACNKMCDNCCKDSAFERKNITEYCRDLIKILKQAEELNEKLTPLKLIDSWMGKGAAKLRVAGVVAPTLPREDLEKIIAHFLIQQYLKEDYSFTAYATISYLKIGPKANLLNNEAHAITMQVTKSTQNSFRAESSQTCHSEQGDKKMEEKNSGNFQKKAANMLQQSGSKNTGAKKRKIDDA

Assay [12] is described as follows: Cytometric Cell-Based qHTS for Inhibitors of the mTORC1 Signaling Pathway in MEF (Tsc2-/-, p53-/-) Cells (AID 2660).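 Also: Tsc2 and p53 null MEFs carrying empty vector with compound for 24 h; percent of cells above a phospho-rpS6 to PI ratio cutoff in each well; plate controls were DMSO for no effect and rapamycin for full effect.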 The note with it: mTORC1 pathway cytometry; series mostly up to 38.3 µM. In a few lines: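 Percent of cells positive for normalized phospho-S6 staining is reported, with the cutoff set from rapamycin (7.5 nM) versus DMSO wells. Tsc2-/-, p53-/- MEFs received compound for 24 hrs.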

The nature of assay [13]: High Content Imaging Cell-Based qHTS for Inhibitors of the mTORC1 Signaling Pathway in MEF (Tsc2-/-, p53-/-) Cells (AID 2666).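 Also: percent of cells scored positive for phospho-rpS6 Ser235/236 immunostaining by imaging.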 The note with it: at 38.3 µM (top of the series). In a few lines:
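Tsc2-/-, p53-/- MEFs (empty-vector stable) grown in DMEM + 10% FBS were exposed to compounds for 24 hrs at 37 degree Celsius, fixed, and stained with Alexa-488 anti-phospho-rpS6 Ser235/236 plus Hoechst. Imaging gave the percentage of positive cells per well.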

Assay [14] can be described thus: High Content Imaging Cell-Based qHTS for Inhibitors of the mTORC1 Signaling Pathway in MEF Cells (AID 2667).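 Also: Tsc2-/- p53-/- MEFs stably re-expressing wild-type Tsc2 exposed 24 h; plate controls were DMSO wells for no effect and rapamycin control wells for full effect.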 The following applies: series mostly up to 38.3 µM. An outline of the steps: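 Tsc2-/-, p53-/- MEFs stably re-expressing WT Tsc2, grown in DMEM + 10% FBS, were treated with compounds for 24 hrs at 37 degree Celsius, fixed, and stained with Alexa-488 phospho-rpS6 Ser235/236 antibody plus Hoechst; results given as % positive cells.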

A short description of assay [15]: Validation screen for small molecules that induce DNA re-replication in MCF 10A normal breast cells (AID 463097). Also: 0% is about no effect; nearly all actives have a fitted effect of over 60% in size. The note with it: MCF 10A cells, DNA re-replication phenotype imaging; series mostly up to 46.1 µM. In a few lines: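 Following 48 hr compound incubation (37 C, 5% CO2), MCF 10A cells receive Hoechst for 40 min at 37 C. Nuclei are then scanned (excitation 405 nm, emission 500-530 nm) for total fluorescence intensity.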

The mark [16] stands for this setting: measured here: cell count channel max response.
The mark [17] stands for this setting: measured here: lipid channel max response.

Several values for one entry are separate records, joined by “and”; a condition that tells them apart may be missing. Identical values can stand only once. Results filed as inconclusive are left out. Activity calls are given as the source filed them. Unless noted, calls follow the shape of the dose curve; as a rule, active = well fitted curve in the direction sought with a large enough effect; inconclusive = small, poorly fitted or top-dose-only effect, or another doubt; inactive = no such curve, though single readings can be large; an effect the other way counts as inactive or inconclusive.

`CNC[C@H](O)c1cccc(O)c1`: the activity change, negative = inhibition in assay [1] (at 57.5 µM (top of the series)) is 0.239% (inactive). Besides, the max response was 20.5% in assay [1] (setting [16]) and 21.2% in assay [1] (setting [17]). For the same molecule, the outcome in assay [2], in assay [3], in assay [11], in assay [12], in assay [13] and in assay [14] was inactive. Further, the Potency entry in assay [4], in assay [5], in assay [6], in assay [7], in assay [8] and in assay [9] was “inactive” in each case. Also, the Potency result in [10] and in assay [15] was “inactive” throughout.

With `CCCc1nn(C)c2c(=O)[nH]c(-c3cc(S(=O)(=O)N4CCN(C)CC4)ccc3OCC)nc12`, the activity change, negative = inhibition in assay [1] (at 57.5 µM (top of the series)) was 9.83% (inactive). The max response in [1] (setting [16]) worked out at 12.2%; in assay [1] (setting [17]), 27.6%.

For `N#Cc1ccc(C(c2ccc(C#N)cc2)n2cncn2)cc1`, in [1] (at 25.7 µM (top of the series)), the activity change, negative = inhibition is 0.817% (inactive). In addition, the max response in assay [1] (setting [16]) is -19.8%; in [1] (setting [17]), -18.7%.

For the molecule `CCOC(=O)N1CCC(=C2c3ccc(Cl)cc3CCc3cccnc32)CC1`, the activity change, negative = inhibition in assay [1] (at 57.5 µM (top of the series)) was 3.85% (inactive). Further, the max response in assay [1] (setting [16]) came to 1.57%; in assay [1] (setting [17]), 11.7%. Further, the molecule was classed as inactive in [2], in [3], in assay [11] and in assay [12]. The Potency in [4] is 2.24 µM (active); in assay [5], 10 µM (active); in assay [6], 12.6 µM (active); in assay [7] it was 10 µM (active); in [8], 10 µM (active); in [9] it was 5.01 µM (active). In assay [10], the Potency is 10 µM (active).

`NNCCc1ccccc1`: the activity change, negative = inhibition in assay [1] (at 25.7 µM (top of the series)) is 1.11% (inactive); in assay [1] (at 57.5 µM (top of the series)), 11.9% (inactive). Moreover, the max response in assay [1] (setting [16]) was 3.17% and -11.1%; in assay [1] (setting [17]), -2.33% and 4.58%. The call in [2], in [3], in assay [11], in assay [12], in [13] and in assay [14] was inactive. The Potency entry in assay [7], in assay [8] and in assay [15] was “inactive” in each case.

In the case of `Cc1[nH]c(=O)c(C#N)cc1-c1ccc2nccn2c1`, the activity change, negative = inhibition in [1] (at 57.5 µM (top of the series)) is -1.62% (inactive). Besides, the figures for the max response in assay [1] (setting [16]) and in assay [1] (setting [17]) were 25.3% and 21.7%, respectively. For the same molecule, the outcome in assay [2], in assay [3], in assay [11], in assay [12], in assay [13] and in [14] was inactive. Moreover, the Potency entry in assay [4], in [5], in [6], in assay [8], in [10] and in [15] was “inactive” each time.

For `O=c1[nH]cnc2[nH]ncc12`, in assay [1] (at 57.5 µM (top of the series)), the activity change, negative = inhibition was 3.88% (inactive) and -0.195% (inactive). The max response in assay [1] (setting [16]) was 3.2% and 58%; in assay [1] (setting [17]), 12.9% and 60.4%. Further, the outcome in [2], in [3], in assay [11], in assay [12], in assay [13] and in [14] was inactive. Moreover, the Potency result in assay [4], in [5], in assay [6], in assay [7], in assay [8] and in assay [9] was “inactive” in each case. For the same molecule, the Potency entry in assay [10] and in assay [15] was “inactive” throughout.

With `CCCc1nc2c(C)cc(-c3nc4ccccc4n3C)cc2n1Cc1ccc(-c2ccccc2C(=O)O)cc1`, the activity change, negative = inhibition in assay [1] (at 57.5 µM (top of the series)) is -11.9% (inactive). The max response in assay [1] (setting [16]) was -6.13%; in [1] (setting [17]), -15.7%.
